According to PubChem BioAssay (Tox21):
Results filed as inconclusive are left out. Where a call stands in place of a potency, no number is given. Values without a mark were called inactive. Activity calls are given as the source filed them. Unless noted, calls come from the whole dose curve; as a rule, active = well fitted curve in the direction sought with a large enough effect in the repeat runs; inconclusive = weak or mixed curves; inactive = no such curve, though single readings can be large; an effect the other way counts as inactive or inconclusive.

Experiments:
[1] = qHTS assay to identify small molecule antagonists of the thyroid receptor (TR) signaling pathway (AID 743065); note: nearly all actives have a fitted effect of over 55% in size; note: potency is the fitted concentration of half-maximal effect
In short: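 Antagonism measured as loss of luciferase signal in GH3 cells stably carrying a TRE-luciferase reporter, co-treated with compound and T3 (1 nM final) for 23.5 h at 37 C. Viability was read in the same well by CellTiter-Fluor.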

[2] = system: thyroid hormone receptor (rat, GH3 cells); test: qHTS assay to identify small molecule agonists of the thyroid receptor (TR) signaling pathway (AID 743066; calls by dose curve)
[3] = qHTS assay to identify small molecule antagonists of the estrogen receptor alpha (ER-alpha) signaling pathway - cell viability counter screen (AID 743074; calls by dose curve;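 note: HEK293 cells carrying ER-alpha-UAS-bla reporter stimulated with 17beta-estradiol; nearly all actives have a fitted effect of over 45% in size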)
[4] = qHTS assay to identify small molecule antagonists of the estrogen receptor alpha (ER-alpha) signaling pathway using the BG1 cell line - cell viability counter screen (AID 743081);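 note: compound given together with 17beta-estradiol as the ER stimulus; nearly all actives have a fitted effect of over 45% in size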
[5] = target: Aromatase (Homo sapiens) (UniProt P11511); test: qHTS assay to identify aromatase inhibitors (AID 743083); note: nearly all actives have a fitted effect of over 55% in size
Chain of Aromatase (Homo sapiens) (P11511 whole entry, looked up): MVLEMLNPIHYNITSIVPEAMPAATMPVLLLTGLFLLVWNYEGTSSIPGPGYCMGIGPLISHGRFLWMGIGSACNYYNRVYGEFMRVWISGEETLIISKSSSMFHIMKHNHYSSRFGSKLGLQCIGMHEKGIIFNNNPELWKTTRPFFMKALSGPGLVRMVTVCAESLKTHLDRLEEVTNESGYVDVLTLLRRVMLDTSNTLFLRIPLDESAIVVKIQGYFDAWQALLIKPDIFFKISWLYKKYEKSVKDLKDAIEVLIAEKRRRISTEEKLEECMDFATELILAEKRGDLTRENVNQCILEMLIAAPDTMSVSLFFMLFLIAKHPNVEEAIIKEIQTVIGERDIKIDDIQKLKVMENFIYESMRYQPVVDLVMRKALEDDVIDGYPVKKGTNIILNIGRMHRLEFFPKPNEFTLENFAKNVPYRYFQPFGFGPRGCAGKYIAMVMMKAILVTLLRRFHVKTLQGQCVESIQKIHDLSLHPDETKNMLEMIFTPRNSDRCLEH

[6] = qHTS assay to identify aromatase inhibitors - cell viability counter screen (AID 743084);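 note: cells stimulated with testosterone during compound exposure; nearly all actives have a fitted effect of over 55% in size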
[7] = target: Estrogen receptor (Homo sapiens) (UniProt P03372); test: qHTS assay to identify small molecule agonists of the estrogen receptor alpha (ER-alpha) signaling pathway (AID 743075; calls by dose curve;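 note: HEK293 GripTite cells with ER-alpha and UAS-driven beta-lactamase reporter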)
Chain of Estrogen receptor (Homo sapiens) (P03372 whole entry, looked up): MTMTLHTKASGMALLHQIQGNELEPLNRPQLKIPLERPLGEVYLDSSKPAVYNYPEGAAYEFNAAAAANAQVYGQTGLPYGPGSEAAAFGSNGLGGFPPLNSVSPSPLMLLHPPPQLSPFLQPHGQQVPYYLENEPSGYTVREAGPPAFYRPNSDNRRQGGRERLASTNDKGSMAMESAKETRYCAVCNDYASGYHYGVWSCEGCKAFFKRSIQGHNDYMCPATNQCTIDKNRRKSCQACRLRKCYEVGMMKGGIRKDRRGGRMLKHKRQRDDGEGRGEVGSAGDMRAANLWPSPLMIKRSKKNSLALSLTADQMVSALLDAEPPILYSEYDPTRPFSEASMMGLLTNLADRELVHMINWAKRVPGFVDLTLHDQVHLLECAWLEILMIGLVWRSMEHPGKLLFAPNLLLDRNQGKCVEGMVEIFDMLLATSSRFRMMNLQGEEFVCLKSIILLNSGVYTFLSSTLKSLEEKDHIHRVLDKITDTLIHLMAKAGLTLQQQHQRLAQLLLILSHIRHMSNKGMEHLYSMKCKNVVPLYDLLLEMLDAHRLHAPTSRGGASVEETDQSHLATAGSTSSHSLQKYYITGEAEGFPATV

[8] = target: Estrogen receptor (Homo sapiens) (UniProt P03372); test: qHTS assay to identify small molecule agonists of the estrogen receptor alpha (ER-alpha) signaling pathway using the BG1 cell line (AID 743079); conditions: BG1Luc4E2 cells, ERE-luciferase agonist, 22 h; at 70.3 µM (top of the series); note: nearly all actives have a fitted effect of over 20% in size
[9] = qHTS assay to identify small molecule antagonists of the estrogen receptor alpha (ER-alpha) signaling pathway using the BG1 cell line (AID 743080; calls by dose curve;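 note: BG1 cells stimulated with 17beta-estradiol alongside compound; nearly all actives have a fitted effect of over 25% in size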)
In short: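 BG1-Luc-4E2 cells (endogenous full-length ER-alpha, stable 4×ERE-luciferase) were starved 5 days in phenol-red-free medium with 10% charcoal-stripped FBS, plated 24 h, then given compound plus 17beta-estradiol for 21.5 h at 37 C; ONE-Glo luminescence read after 30 min.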

[10] = target: Estrogen receptor (Homo sapiens) (UniProt P03372); test: qHTS assay to identify small molecule antagonists of the estrogen receptor alpha (ER-alpha) signaling pathway (AID 743069; active = well fitted curve in the direction sought with a large enough effect in the signal ratio in the repeat runs, not every such curve was filed as active; the % refers to the signal ratio)
In short: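 Antagonist mode: compounds in DMSO were co-added with 17beta-estradiol to ER-alpha-bla HEK293 cells (2% charcoal-stripped serum) and left 18 h at 37C. Reporter inhibition was measured as FRET fluorescence after 2 h LiveBLAzer substrate at room temperature.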

| Compound | Potency [1] | Potency [2] | Potency [3] | Potency [4] | Potency [5] | Potency [6] | Potency [7] | activation [8] [%] | Potency [9] | Potency [10] |
| --- | --- | --- | --- | --- | --- | --- | --- | --- | --- | --- |
| COc1ccc2c(C(=O)c3ccc(Cl)cc3)c(C)n(CC(=O)O)c2c1 | inactive | inactive | inactive | inactive | inactive | inactive |  |  |  |  |
| CC(C)(C)C(=O)C(Cl)Cl | inactive | inactive | inactive | inactive |  |  |  |  |  |  |
| C=CC(=O)OCCN(C)C | inactive | inactive | inactive | inactive | inactive | inactive |  |  |  |  |
| ClCCCCCCCl | inactive | inactive | inactive | inactive | inactive | inactive |  |  |  |  |
| CCCC(C)(COC(N)=O)COC(N)=O | inactive | inactive | inactive | inactive | inactive | inactive |  |  |  |  |
| [P]#[In] | inactive | inactive | inactive | inactive | inactive | inactive |  |  |  |  |
| NCC1(CC(=O)O)CCCCC1 | inactive | inactive | inactive | inactive | inactive | inactive |  |  |  |  |
| CC(C)[C@]12CC(=O)[C@H](C)[C@H]1C2 | inactive | inactive | inactive | inactive | inactive | inactive |  |  |  |  |
| CC1=C2[C@H]3OC(=O)[C@@H](C)[C@@H]3CC[C@@]2(C)C=CC1=O | inactive | inactive | inactive | inactive | inactive | inactive |  |  |  |  |
| CCCC(C)C1(CC)C(=O)N=C(S)NC1=O (configuration not stated) | inactive | inactive | inactive | inactive | inactive | inactive |  |  |  |  |
| CNC(=O)Oc1cc(C)c(N(C)C)c(C)c1 | inactive | inactive | inactive | inactive | inactive | inactive |  |  |  |  |
| O=c1[nH]c2ccccc2o1 | inactive | inactive | inactive | inactive | inactive | inactive |  |  |  |  |
| COC(=O)[C@@H](N)CCCN/C(N)=N/[N+](=O)[O-] | inactive | inactive | inactive | inactive | inactive | inactive |  |  |  |  |
| O=S1(=O)OCCO1 | inactive | inactive | inactive | inactive | inactive | inactive |  |  |  |  |
| CCOC(=O)N(C)N=O | inactive | inactive | inactive | inactive | inactive | inactive |  |  |  |  |
| CC(Cl)(Cl)Cl | inactive | inactive | inactive | inactive | inactive | inactive |  |  |  |  |
| CCC(=O)OC1(c2ccccc2)CCN(C)CC1 | inactive | inactive | inactive | inactive | inactive | inactive |  |  |  |  |
| CC(=NC#N)N(C)Cc1ccc(Cl)nc1 | inactive | inactive | inactive | inactive | inactive | inactive |  |  |  |  |
| ClCCCCl | inactive | inactive | inactive | inactive | inactive | inactive |  |  |  |  |
| BrCCc1ccccc1 | inactive | inactive | inactive | inactive | inactive | inactive |  |  |  |  |

| Compound | Potency [1] | Potency [2] | Potency [3] | Potency [4] | Potency [5] | Potency [6] | Potency [7] | activation [8] [%] | Potency [9] | Potency [10] |
| --- | --- | --- | --- | --- | --- | --- | --- | --- | --- | --- |
| O=[N+]([O-])c1cccc(CCl)c1 | inactive | inactive | inactive | inactive |  |  |  |  |  |  |
| CCC(=O)c1ccc(Cl)cc1 | inactive | inactive | inactive | inactive | inactive | inactive |  |  |  |  |
| CON(C)C(=O)Nc1ccc(Br)cc1 | inactive | inactive | inactive | inactive | inactive | inactive |  |  |  |  |
| CCCCCCC1CCOC1=O (configuration not stated) | inactive | inactive | inactive | inactive | inactive | inactive |  |  |  |  |
| O=C(O)C(Cl)Br (configuration not stated) | inactive | inactive | inactive | inactive | inactive | inactive |  |  |  |  |
| CC[C@@H](CO)NC(=O)[C@@H]1C=C2c3cccc4[nH]cc(c34)C[C@H]2N(C)C1 | inactive | inactive | inactive | inactive | inactive | inactive | inactive | 2.56 | inactive |  |
| O=C(O)CBr | inactive | inactive | inactive | inactive | inactive | inactive |  |  |  |  |
| C=CCN1CC[C@]23CCCC[C@H]2[C@H]1Cc1ccc(O)cc13 | 29.8 µM (active) | inactive | inactive | inactive | inactive | inactive |  |  |  |  |
| CC(=O)OCC1=C(C(=O)O)N2C(=O)[C@@H](N)[C@H]2SC1 | inactive | inactive | inactive | inactive | inactive | inactive |  |  |  |  |
| Cl/C=C/CCl | inactive | inactive | inactive | inactive | inactive | inactive |  |  |  |  |
| CCOC(=O)COc1ccc(Cl)cc1Cl | inactive | inactive | inactive | inactive |  |  |  |  |  |  |
| CCOC(=O)C(SP(=S)(OC)OC)c1ccccc1 (configuration not stated) | inactive | inactive | inactive | inactive | inactive | inactive |  |  |  |  |
| CC(C)N(Cc1ccccc1)C(=O)C(C)(C)C | inactive | inactive | inactive | inactive | inactive | inactive |  |  |  |  |
| CC(C)NCC(O)c1ccc([N+](=O)[O-])cc1 (configuration not stated) | inactive | inactive | inactive | inactive | inactive | inactive |  |  |  |  |
| Cc1ccc2cc(C)ccc2c1 | inactive | inactive | inactive | inactive | inactive | inactive |  |  |  |  |
| CC(C)(C)NC[C@H](O)c1ccc(O)cc1Cl | inactive | inactive | inactive | inactive | inactive | inactive |  |  |  |  |
| Cc1ccc(-c2nc3ccc(C)cn3c2CC(=O)N(C)C)cc1 | inactive | inactive | inactive | inactive | inactive | inactive | inactive | 15.6 | inactive |  |
| CCCCS(=O)(=O)Cl | inactive | inactive | inactive | inactive | inactive | inactive |  |  |  |  |
| CC(C)(N)Cc1ccc(Cl)cc1 |  | inactive | inactive | inactive | inactive | inactive | inactive | 0.193 | inactive | inactive |
